NPC1 promoter act – activators of NPC1 promoter | AID 485313 | actives 2.4% (n = 320,000) | Huh7 NPC1 promoter luciferase reporter, 24 h | Potency, µM (series often up to 9.22 µM), without a hit: at the highest dose activation, usual class: activators; also: % of control where 0% means no effect; nearly all actives have a fitted effect of over 60% in size
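Huh7 cells stably carrying NPC1 promoter–luciferase, plated in Opti-MEM with 10% FBS for 2 h, were exposed to compound in DMSO for 24 h at 37 °C; luciferase reagent was added for 10 min and luminescence read.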
Rab9 promoter act – Rab9 promoter activation; actives 2.8% (n = 320,000); Huh7 Rab9 promoter-luciferase reporter, luminescence, 24 h; Potency, µM (highest dose often 9.22 µM), inactives show top-dose activation, negative = inhibition, usual class: activators; AID 485297; also: % of control where 0% means no effect; nearly all actives have a fitted effect of over 60% in size
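Luminescence read-out: Huh7 cells stably expressing Rab9-luciferase, treated 24 h with compound at 37 °C, then lysed with luciferase reagent for 10 min at ambient before reading.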
FLuc modulator – inhibits or activates purified firefly luciferase, miR-21 counter-screen | purified FLuc, Km substrates, luminescence inhibition | Potency, µM (highest dose often 57.5 µM), inactives show top-dose activity change, negative = inhibition, hits mostly inhibitors | actives 6.9% (n = 360,000) | AID 588342;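 also: plate controls were vehicle for no effect and reference inhibitor for full effect; nearly all actives have a fitted effect of over 55% in size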
Target sequence (P08659 whole entry, looked up): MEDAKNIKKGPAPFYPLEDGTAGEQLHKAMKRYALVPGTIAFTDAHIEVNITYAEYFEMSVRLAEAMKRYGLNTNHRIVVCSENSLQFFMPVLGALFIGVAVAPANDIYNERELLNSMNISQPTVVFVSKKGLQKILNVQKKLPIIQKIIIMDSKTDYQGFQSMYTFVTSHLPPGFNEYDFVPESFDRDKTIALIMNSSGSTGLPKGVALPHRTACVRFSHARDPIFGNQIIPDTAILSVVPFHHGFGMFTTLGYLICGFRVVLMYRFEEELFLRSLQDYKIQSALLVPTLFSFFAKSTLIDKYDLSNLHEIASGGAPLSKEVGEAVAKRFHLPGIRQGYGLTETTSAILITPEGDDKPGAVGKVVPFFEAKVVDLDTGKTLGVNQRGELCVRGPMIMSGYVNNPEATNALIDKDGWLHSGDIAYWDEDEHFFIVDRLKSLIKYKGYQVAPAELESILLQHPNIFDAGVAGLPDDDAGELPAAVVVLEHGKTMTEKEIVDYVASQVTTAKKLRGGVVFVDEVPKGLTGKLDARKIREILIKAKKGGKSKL
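Purified P. pyralis luciferase, 10 nM final, with Km-level 10 uM D-luciferin and 10 uM ATP in 50 mM Tris acetate pH 7.5, 10 mM Mg acetate, 0.01% Tween-20, 0.05% BSA; 6-point qHTS titration about 60 µM downward; luminescence read.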
KinaseGlo FLuc – Kinase-Glo luciferase inhibition (counter-screen) | Kinase-Glo luciferase, ATP luminescence, 8 min | Potency, µM (titrated, usually from 38.3 µM), for inactives: at the highest dose activity change, negative = inhibition, hits mostly inhibitors | actives 0.28% (n = 200,000); also: % is scaled to controls: 0 for no effect and ±100 for the full control effect; nearly all actives have a fitted effect of over 60% in size
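Recombinant Kinase-Glo luciferase, 10 uM ATP (linear range), luciferin; imidazole pH 7.2 / KCl / MgCl2 / Tween / BSA buffer; 8 min RT; luminescence.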
ELG1 genotox – genotoxicity induction in ELG1-luciferase HEK293T cells; actives 1.3% (n = 330,000); HEK293T ELG1-luciferase reporter, luminescence, 16 h; Potency, µM (doses to about 46 µM), inactives show at the top dose activity change, positive = activation, actives largely listed as activators; AID 504466; also: % of control where 0% means no effect; nearly all actives have a fitted effect of over 60% in size
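Cells (2,000/well) expressing the ELG1-luciferase fusion are dosed by pin tool and kept 16 hr at 37 °C, 5% CO2. Signal comes from ONE-Glo luciferase reagent after 30 min at room temperature.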
SMN2 splice up – increases expression of the SMN2 splice variant. Potency, µM (top dose mostly 46.1 µM), inactives show top-dose activity change, positive = activation, most hits filed as activators. actives 2.8% (n = 210,000). HEK293 SMN2-luciferase splicing reporter, luminescence, 30-36 h; also: % of control where 0% means no effect; nearly all actives have a fitted effect of over 55% in size
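qHTS luciferase splicing reporter: luminescence rises when SMN2 exon 7 is included in transfected HEK293 cells. Compound exposure lasted 30-36 h at 37C, with 4.5 mM final sodium butyrate as control, followed by a ONE-Glo read.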
An asterisk follows results filed as active; ? = inconclusive; . = not tested or not shown; [ ] = dose if it differs, or a comment. An excerpt weighted towards active compounds, which were near 7.5% of everything screened. Calls follow the shape of the dose curve; as a rule, active = well fitted curve in the direction sought with a large enough effect; inconclusive = small, poorly fitted or top-dose-only effect, or another doubt; inactive = no such curve, though single readings can be large; an effect the other way counts as inactive or inconclusive. Potency is read from the fitted curve at half-maximal effect.

SMILES | NPC1 promoter act | Rab9 promoter act | FLuc modulator | KinaseGlo FLuc | ELG1 genotox | SMN2 splice up
CCCCN(CCCC)c1ncnc2c1cnn2-c1cccc(C)c1 | . | . | -8% | . | . | .
Cc1ccc(-n2ncc3c2CC(C)(C)CC3NC(=O)CCN2CCCO2)cc1 (stereo not drawn) | 0% | 5% | 0% | . | 1% | .
Cc1ccc(C(=O)NCCc2csc(C)n2)cc1 | ? | 3.2µM* | 9.5µM* | 0% | 18µM* | 14µM*
COc1ccc(C2Nc3ccccc3C(=O)N2c2ccc(C)cc2)cc1Cn1nc(C)c([N+](=O)[O-])c1C (stereo not drawn) | ? | ? | -17% | . | ? | .
Cc1cc(N2CCOCC2)ccc1/C=C1/SC(=O)NC1=O | ? | ? | 15µM* | 13% | ? | 22µM*
CSc1nc(O)c(N=Nc2ccc(F)cc2F)c(=O)[nH]1 | ? | 26%[1.84 µM] | 0.85µM* | . | ? | .
Cc1cc(C(=O)COc2cccc([N+](=O)[O-])c2)c(C)n1C1CC1 | 2.2µM* | 3.2µM* | 2.4µM* | . | ? | .
c1ccc2cc(C3=NCCN3)ncc2c1 | . | . | . | -1% | . | .
O=C(CSc1nc(-c2cccs2)nc2cc(=O)[nH]n12)Nc1cccc(C(F)(F)F)c1 | . | . | -16% | . | . | .
COC(=O)c1cc(-c2ccc(OC)c(OC)c2)on1 | -2% | 1% | -11% | . | 1% | .
COc1cc(OC)cc(C(=O)Nc2nnc(-c3cccnc3)o2)c1 | -4% | -9% | -13% | 8% | -4% | 12%
CCOc1ccc(-c2noc(-c3cccnc3)n2)cc1OC | ? | 25% | 13µM* | -5% | 12% | -5%
O=C(Nc1ccc(-c2cn3ccsc3n2)cc1)C1CC1 | 2.2µM* | 1.6µM* | 2.7µM* | -26% | ? | ?
COc1ccccc1NC(=O)C1Cc2ccccc2CN1C(=O)c1ccco1 (stereo not drawn) | 6% | 0% | -2% | . | 7% | .
O=C(/C=C/c1ccccc1)Nc1cccnc1 | 2.2µM* | 2.2µM* | 6.7µM* | . | ? | .
CCCn1cnc2cc(NC(=O)c3ccco3)ccc21 | 3.5µM* | 2.8µM* | ? | . | 2.9µM* | .
CCOc1ccc(N(C(=O)c2ccccc2F)S(=O)(=O)c2ccc3c(c2)n(C)c(=O)n3C)cc1 | . | . | 1% | . | . | 0%
COc1cc(/C=C2\SC(c3ccc(C)cc3)=NC2=O)ccc1O | -2% | -10% | 2.7µM* | 2% | ? | 20%
CCS(=O)(=O)Nc1ccc(-c2cn3c(C)csc3n2)cc1 | . | . | 19µM* | . | . | .
COc1ccc(N/C=C/C(=O)c2ccccc2)cc1 | 0.32µM* | 0.13µM* | 0.12µM* | . | 0.41µM* | .
O=C(CN1C(=O)NC2(CCCCC2)C1=O)NC1CCCc2ccccc21 (stereo not drawn) | 7% | 12% | 6% | 1% | 1% | 7%
O=C1C2C3C=CC(C2C(=O)N1c1cccc(O)c1)C1C2C(=O)N(c4cccc(O)c4)C(=O)C2C31 (stereo not drawn) | -1% | -7% | -6% | 1% | -1% | -2%
CCOC(Cn1ccc(=O)[nH]c1=O)OCC | 0% | -2% | 1% | . | 2% | .
Cc1nnc(NS(=O)(=O)c2ccc(Br)cc2)s1 | -1% | 1% | 1% | . | -2% | .
O=C(Nc1ccccc1)Nc1cccc(Cl)c1Cl | 21% | 16% | 11µM* | -5% | 14% | -22%
SMILES | NPC1 promoter act | Rab9 promoter act | FLuc modulator | KinaseGlo FLuc | ELG1 genotox | SMN2 splice up
COc1cc(C(=O)Nc2ccc(OCC(=O)N3CCOCC3)cc2C)cc(OC)c1OC | 0% | -1% | 7% | . | 4% | .
Cc1cccc(-n2ncc3c(N4CCCC(C)C4)ncnc32)c1 (stereo not drawn) | . | . | 0.43µM* | . | . | .
Brc1ccc(-c2csc(N3CCCCCC3)n2)cc1 | -8% | -15% | 8.5µM* | . | 7% | .
Cc1ccc(C(=O)/C=C/c2cn(CC(O)CN3CCOCC3)c3ccccc23)cc1 (stereo not drawn) | 7% | 15% | ? | -1% | -1% | -25%
CS(=O)(=O)C1=NSC2=NC(=O)/C(=C\c3cccn3-c3ccccc3Cl)C(=N)N21 | 0% | 16% | 27µM* | -1% | 2% | -2%
C=CCNc1nc(-c2cc3ccccc3o2)cs1 | 1µM* | 0.63µM* | 0.34µM* | -3% | 0.52µM* | 0.56µM*
Cc1cc(C)nc(Nc2nc3ccccc3[nH]2)n1 | ? | ? | ? | -1% | ? | 13µM*
COc1ccc(NC(=O)Nc2ccc3c(c2)N(C)C(=O)CS3)cc1Cl | -1% | 1% | 17µM* | 0% | -2% | -22%
CCOC(=O)c1ccc(NC(=O)N2CCc3ccccc32)cc1 | 1.8µM* | 1.8µM* | 1.9µM* | -9% | 8.2µM* | 16µM*
COCCCNC(=O)C1CCCN(c2nn3cc(-c4ccc(C)cc4)nc3s2)C1 (stereo not drawn) | . | . | 8.5µM* | . | . | .
COc1ccc(C(=O)CC(=O)c2ccc(OC)cc2)cc1 | 19% | 15% | 19µM* | . | 6% | .
CC(=O)N1CCN(Cc2nc3cc(NC(=O)c4ccc(Cl)cc4)ccc3n2C)CC1 | -5% | 2% | ? | 2% | -3% | -45%
Cc1nc(CCNC(=O)c2cc(COc3ccc(F)cc3Cl)on2)sc1C | 22% | 12% | 21µM* | . | -4% | .
Cc1ccccc1Oc1nc2c(c(=O)n(C)c(=O)n2C)n1Cc1ccc(Br)cc1 | . | . | -6% | . | . | 1%
Cc1ccc(NC(=O)c2ccc(Cl)c(N3C(=O)C=CC3=O)c2)cc1 | -12% | -6% | 9.5µM* | -1% | 7% | -5%

Screening results deposited in PubChem BioAssay by National Center for Advancing Translational Sciences (NCATS).
